Results: PubChem BioAssay (Tox21)
Results filed as inconclusive are left out. Activity calls are given as the source filed them. Unless noted, calls come from the whole dose curve; as a rule, active = well fitted curve in the direction sought with a large enough effect in the repeat runs; inconclusive = weak or mixed curves; inactive = no such curve, though single readings can be large; an effect the other way counts as inactive or inconclusive.

How the values were obtained:
[1] = qHTS assay for small molecule agonists of the p53 signaling pathway (AID 651631; calls by dose curve; note: nearly all actives have a fitted effect of over 15% in size)
In short: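 HCT-116 cells carrying a stable p53 response element–beta-lactamase reporter were plated, rested 5 h at 37 °C, then exposed to compound in DMSO for 16 h at 37 °C; reporter activity was read as FRET substrate fluorescence after 2 h at room temperature.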

[2] = qHTS assay for small molecules that induce genotoxicity in human embryonic kidney cells expressing luciferase-tagged ATAD5 (AID 651632); note: nearly all actives have a fitted effect of over 15% in size
In short: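 Reporter cells (HEK293T) express luciferase-tagged ATAD5, a protein that accumulates after DNA damage. Treat 16 hr at 37C/5% CO2, add Amplite, wait 30 min at RT, and read luminescence.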

[3] = qHTS assay for small molecule agonists of the p53 signaling pathway - cell viability (AID 651633; calls by dose curve; note: series mostly up to about 83 µM; nearly all actives have a fitted effect of over 30% in size)
In short: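 p53RE-bla cells, seeded at 4,000 per well and rested 5 h at 37 C/5% CO2, received compounds in DMSO for 16 h at 37 C. CellTiter-Glo was then added, and luminescence was read after 30 min at room temperature to gauge cytotoxicity.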

[4] = qHTS assay for small molecule disruptors of the mitochondrial membrane potential (AID 720635)
In short: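 HepG2 cells (2,000/well) attached overnight at 37C, then took compound for 1 hr at 37C, 5% CO2. Mito-MPS dye was added for 30 min; fluorescence was read at 490/535 nm (monomers) and 540/590 nm (aggregates).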

[5] = qHTS assay to test for compound auto fluorescence at 590 nm (red) in HepG2 cells (AID 720674)
In short: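 Rose Bengal sodium served as the red fluorophore standard. HepG2 monolayers (overnight attachment, MEM with 10% FBS) were exposed to test compounds for 1 hr at 37 C and read at Ex 540/Em 590 nm.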

[6] = qHTS assay to test for compound auto fluorescence at 535 nm (green) in HepG2 cells (AID 720675)
[7] = qHTS assay to test for compound auto fluorescence at 535 nm (green) in HEK293 cells (AID 720680)
[8] = qHTS assay to test for compound auto fluorescence at 535 nm (green) in HEK293 cell free culture (AID 720682)
In short: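 Read-out: 485/535 nm fluorescence intensity, calibrated against fluorescein. Medium only (DMEM + 10% FBS, no cells); test compound or DMSO vehicle added by pintool before plate reading.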

[9] = qHTS assay to test for compound auto fluorescence at 590 nm (red) in HEK293 cell free culture (AID 720683)
In short: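 Tox21 10K library compounds were pinned into cell-free DMEM with 10% FBS and fluorescence was read at excitation 540 nm. Activity is expressed as Rose Bengal sodium equivalency.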

[10] = qHTS assay to test for compound auto fluorescence at 590 nm (red) in HepG2 cell free culture (AID 720684)
In short: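 Red fluorescence (540 nm excitation, 590 nm emission) was measured after compound transfer into cell-free MEM supplemented with 10% FBS. Values are equivalencies against Rose Bengal sodium.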

[11] = qHTS assay to test for compound auto fluorescence at 460 nm (blue) in HepG2 cell free culture (AID 720685)
In short: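 Compound (23 nL) or DMSO pinned into cell-free MEM with 10% FBS; blue fluorescence read at 405/460 nm excitation/emission, expressed as auto-fluorescence equivalency to triamterene.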

[12] = qHTS assay to test for compound auto fluorescence at 535 nm (green) in HepG2 cell free culture (AID 720686)
[13] = qHTS assay to test for compound auto fluorescence at 460 nm (blue) in HepG2 cells (AID 720687)
In short: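 Cells (2,000/well in MEM with 10% FBS) attached overnight at 37 C, then were exposed to compound or DMSO for 1 hr at 37 C, 5% CO2. Fluorescence read at Ex/Em 405/460 nm, expressed as triamterene-equivalent signal.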

[14] = qHTS assay for small molecules that induce genotoxicity in human embryonic kidney cells expressing luciferase-tagged ATAD5 - cell viability (AID 651634; calls by dose curve; note: nearly all actives have a fitted effect of over 25% in size)
In short: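 Seeding of 2,000 HEK293T ATAD5-luciferase cells per well preceded pin-tool compound transfer. Plates sat 15.5 hr at 37C under 5% CO2, then fluorescence was read after 30 min with CellTiter-Fluor.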

[15] = qHTS assay for small molecule disruptors of the mitochondrial membrane potential - cell viability (AID 720634; calls by dose curve;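 note: human HepG2 liver cancer cells; series mostly up to about 83 µM; nearly all actives have a fitted effect of over 20% in size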)
In short: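 Measuring cytotoxicity alongside mitochondrial potential, the screen quantified ATP by luminescence in HepG2 cells after 1 hr compound incubation and a 30 min room-temperature CellTiter-Glo step.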

[16] = qHTS assay to test for compound auto fluorescence at 460 nm (blue) in HEK293 cells (AID 720678)
In short: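 Intrinsic compound fluorescence is recorded in live HEK293 cultures after overnight incubation at 37C, 5% CO2, using excitation 405 nm and emission 460 nm. Values are referenced to triamterene.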

[17] = qHTS assay to test for compound auto fluorescence at 460 nm (blue) in HEK293 cell free culture (AID 720681)
In short: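 Test compounds were pinned into cell-free culture medium (DMEM with 10% FBS) and fluorescence was read directly at Ex/Em 405/460 nm. Signals were expressed as fluorescence equivalents of triamterene, with DMSO vehicle as control.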

[18] = target: Glucocorticoid receptor (Homo sapiens) (UniProt P04150); assay: qHTS assay to identify small molecule agonists of the glucocorticoid receptor (GR) signaling pathway (AID 720691; active = well fitted activation curve with a large enough effect in the signal ratio in the repeat runs, not every such curve was filed as active; the % refers to the signal ratio)
Glucocorticoid receptor (Homo sapiens), sequence (P04150 whole entry, looked up): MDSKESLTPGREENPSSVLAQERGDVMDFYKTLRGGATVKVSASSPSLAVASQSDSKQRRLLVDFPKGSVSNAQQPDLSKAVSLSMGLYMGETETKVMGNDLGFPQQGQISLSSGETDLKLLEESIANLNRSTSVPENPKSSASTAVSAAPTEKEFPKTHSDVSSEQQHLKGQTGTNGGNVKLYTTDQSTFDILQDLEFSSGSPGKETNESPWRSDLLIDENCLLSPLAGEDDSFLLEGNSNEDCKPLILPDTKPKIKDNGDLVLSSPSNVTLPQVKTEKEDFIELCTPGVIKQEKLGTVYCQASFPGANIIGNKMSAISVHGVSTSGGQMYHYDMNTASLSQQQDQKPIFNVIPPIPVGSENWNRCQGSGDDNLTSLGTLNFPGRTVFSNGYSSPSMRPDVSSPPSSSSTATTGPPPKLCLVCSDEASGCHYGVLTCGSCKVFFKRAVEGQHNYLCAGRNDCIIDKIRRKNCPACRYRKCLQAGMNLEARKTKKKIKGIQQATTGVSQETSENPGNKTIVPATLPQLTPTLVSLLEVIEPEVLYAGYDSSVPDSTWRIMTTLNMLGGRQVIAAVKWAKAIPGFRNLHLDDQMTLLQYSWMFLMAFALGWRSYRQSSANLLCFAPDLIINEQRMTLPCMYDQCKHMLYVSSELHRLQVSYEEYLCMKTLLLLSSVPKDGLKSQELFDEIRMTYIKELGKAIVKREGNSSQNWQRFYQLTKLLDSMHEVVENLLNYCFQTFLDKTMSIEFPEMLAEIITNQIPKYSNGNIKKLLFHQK
In short: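 Reporter read-out: fluorescence intensity following 2 h room-temperature LiveBLAzer B/G FRET substrate loading. Prior step: GR-bla HeLa cells held 4 h, then treated 18 h at 37 C.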

[19] = target: Glucocorticoid receptor (Homo sapiens) (UniProt P04150); assay: qHTS assay to identify small molecule antagonists of the glucocorticoid receptor (GR) signaling pathway (AID 720692; active = well fitted inhibition curve with a large enough effect in the signal ratio in the repeat runs, not every such curve was filed as active; the % refers to the signal ratio)
In short: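 Dexamethasone (5 nM final) stimulated a stably integrated GRE-beta-lactamase reporter in HeLa cells during 18 h co-incubation with compounds; signal was quantified as fluorescence intensity of B/G FRET substrate after 2 h.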

[20] = qHTS assay to test for compound auto fluorescence at 590 nm (red) in HEK293 cells (AID 720679)
In short: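 Red autofluorescence, HEK293 cells: 2,000 cells/well; attach 4-5 hr 37C; add 23 nL cpd or DMSO; incubate o/n 37C 5% CO2; read Ex540/Em590; Rose Bengal sodium reference.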

Measured: Potency

CCCCCCCCCC(=O)OCC
not listed: [14] | [15] | [16] | [17] | [18] | [19] | [20]
inactive: all other assays above

Cc1ccccn1
not listed: [2] | [6] | [7] | [12] | [20]
inactive: all other assays above

CC(O)C1CCCCC1 (stereo unspecified)
not listed: [1] | [8] | [9]
inactive: all other assays above

Cc1ncsc1CCO
not listed: [4] | [6] | [12] | [14] | [15] | [18] | [19]
inactive: all other assays above

CCCCOCCOCCOCCOCCO
not listed: [1] | [11] | [16] | [17] | [18] | [19] | [20]
inactive: all other assays above

CCN1CCC[C@H]1CNC(=O)c1c(OC)ccc(Br)c1OC
not listed: [1] | [17] | [18] | [19] | [20]
inactive: all other assays above

CC(C)CCCCCCOC(=O)c1ccc(C(=O)OCCCCCCC(C)C)c(C(=O)OCCCCCCC(C)C)c1
not listed: [1] | [12] | [16] | [18] | [19]
inactive: all other assays above

C=CCCCCCC
not listed: [8] | [14] | [15] | [16] | [18]
inactive: all other assays above
